Six1-Eya2 blk – Six1/Eya2 interaction inhibition; Q15475+O00167; AlphaScreen GST-Six1/His-Eya2 binding, biochemical; hits give low values; activity change, % (no concentration beside the values); hit rate 0.56% among 360,000; AID 651725; in the data active = activity change below about -65%; inconclusive = mostly about -30% to -63%
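Six1/Eya2 binding was read as AlphaScreen signal after compounds were pinned into GST-Six1 plus His-tagged Eya2 (5X stock 250/500 nM) in pH 8.0 Tris/NaCl/TCEP buffer, beads added, then incubated 1 h, 37 C, dark.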
JMJD2A Tudor inh – inhibitors of human JMJD2A Tudor domain; O75164; AlphaScreen JMJD2A-Tudor / H3K4me3 peptide binding; Potency, µM (series often up to 114 µM), most hits filed as inhibitors; hit rate 4.4% among 390,000; AID 504339; also: nearly all actives have a fitted effect of over 50% in size
G9a block – blocks human histone lysine methyltransferase G9a; G9a H3K9 monomethylation, AlphaScreen, 2 h; Potency, µM (top dose mostly 102 µM), hits mostly inhibitors; hit rate 8.8% among 350,000; AID 504332; also: nearly all actives have a fitted effect of over 75% in size
Target sequence (Q96KQ7 913-1193 limits assumed): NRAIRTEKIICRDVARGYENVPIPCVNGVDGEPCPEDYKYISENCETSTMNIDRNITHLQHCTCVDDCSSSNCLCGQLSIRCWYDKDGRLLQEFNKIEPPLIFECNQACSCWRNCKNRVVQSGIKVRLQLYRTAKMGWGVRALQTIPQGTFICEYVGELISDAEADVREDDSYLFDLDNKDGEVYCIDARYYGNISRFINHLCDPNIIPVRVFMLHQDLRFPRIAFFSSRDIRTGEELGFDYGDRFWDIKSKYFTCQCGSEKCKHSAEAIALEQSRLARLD
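Chemiluminescent proximity detection of H3K9 monomethylation, read after 10 min bead incubation in the dark. Reaction: 20 nM G9a, 500 nM biotin-H3K9 peptide, 20 uM SAM cofactor, 2 h, room temperature, following 15 min enzyme-compound preincubation.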
CtBP-E1A inh – CtBP/E1A binding inhibition; AlphaScreen GST-E1A/His-CtBP binding, 1536-well; hits give low values; activity change, % (no concentration beside the values); hit rate 0.49% among 340,000; in the data active = activity change below about -65%; inconclusive = mostly about -30% to -63%
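Homogeneous bead-based format: GST-tagged E1A captured on glutathione donor beads, His-tagged CtBP on nickel acceptor beads; compounds precede bead addition by 2 h at 37 °C.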
HP1b binding inh – inhibitors of HP1-beta chromodomain binding to methylated histone tails; P83916; AlphaScreen HP1-beta / biotin-H3K9me3 peptide binding; Potency, µM (doses to about 114 µM), usual class: inhibitors; hit rate 0.56% among 390,000; AID 540317; also: nearly all actives have a fitted effect of over 70% in size
Target sequence (P83916 whole entry, looked up): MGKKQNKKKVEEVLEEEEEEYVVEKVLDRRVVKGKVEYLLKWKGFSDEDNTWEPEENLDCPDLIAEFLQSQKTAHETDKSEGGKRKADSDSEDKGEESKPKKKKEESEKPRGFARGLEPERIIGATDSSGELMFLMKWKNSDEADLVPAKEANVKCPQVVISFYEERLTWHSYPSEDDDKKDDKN
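HP1-beta protein (50 nM final) preincubated 30 min at room temperature with biotinylated H3(1-18)K9me3 peptide (50 nM) in PBS pH 7.4, 0.01% Tween-20, then compound added for 30 min. AlphaScreen streptavidin donor/nickel chelate acceptor beads (10 ug/mL final), 30 min dark, luminescence read.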
BAZ2B block – BAZ2B (human) inhibition. Q9UIF8. hit rate 4.4% among 360,000. AlphaScreen BAZ2B-H3K14Ac peptide displacement. Potency, µM (highest dose often 114 µM), usual class: inhibitors; also: nearly all actives have a fitted effect of over 60% in size
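AlphaScreen luminescence quantifies BAZ2B engagement of H3K14Ac peptide; the protein and biotinylated peptide are both at 50 nM final, buffer PBS pH 7.4 with 0.01% Tween-20, all steps at room temperature.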
Numbers stand for hits; - = inactive; ? = inconclusive; . = not tested or not shown; [ ] = remark or other dose. Hits are enriched below; roughly 10% of the tested compounds scored in any of these assays. Unless noted, calls follow the shape of the dose curve; as a rule, active = well fitted inhibition curve with a large enough effect; inconclusive = small, poorly fitted or top-dose-only effect; inactive = no such curve, though single readings can be large or run the other way.

SMILES	Six1-Eya2 blk	JMJD2A Tudor inh	G9a block	CtBP-E1A inh	HP1b binding inh	BAZ2B block
O=C(Nc1ccccc1)c1cc(C2CCCCN2C(=O)c2cccs2)on1 (centres undefined)	-	.	.	-	.	.
CC(=O)Nc1cccc(NC(=O)c2ccc(C(=O)Nc3cccc(NC(C)=O)c3)nc2)c1	-	-	-	-	-	-
COC(=O)c1ccc(CSc2nc3c(cnn3-c3ccc(C)c(C)c3)c(=O)[nH]2)o1	-	50.1µM	-	-	-	-
Cc1ccc([N+](=O)[O-])c2c1C(N1CCCC1)C(C)(C)O2 (centres undefined)	-	-	11µM	.	-	?
CC1(C(=O)NS(=O)(=O)Cc2cccc(Cl)c2)CCN1C(=O)C1(c2ccc(Cl)cc2)CCC1 (centres undefined)	-	.	.	-	.	.
Cc1ccc(-c2[nH]c3cc(C(=O)NCCCn4ccnc4)ccc3c(=O)c2O)cc1	-	-	-	-	-	56µM
CCOc1cc(C(=O)Nc2ccc(S(=O)(=O)Nc3nnc(CC)s3)cc2)cc(OCC)c1OCC	-	25µM	?	-	-	-
CC(/C=C1\SC(=S)N(NS(=O)(=O)c2ccc(C)cc2)C1=O)=C\c1ccccc1	-	56.2µM	10µM	-	-	35.5µM
COc1ccc(-c2csc(NC(=O)CSc3nnc(Nc4ccccc4C)s3)n2)cc1	-	-	11.2µM	-	-	-
CCOC(=O)c1[nH]c(=O)[nH]c1COC(=O)c1cc2ccccc2o1	-	?	7.9µM	-	?	-
CC(C)CNC(=O)C(=O)NNC(=O)C1CCCCC1	-	?	20µM	-	-	-
Cc1ccc2cc(CN(CCO)Cc3nnnn3Cc3ccc(F)cc3)c(=O)[nH]c2c1	-	-	32µM	-	-	-
COCCn1c(=N)c(C(=O)NC2CCCC2)cc2c(=O)n3cc(C)ccc3nc21	.	-	-	.	-	-
Brc1ccc(-c2ccc(CNCCSc3nnnn3-c3ccccc3)o2)cc1	.	-	15.8µM	.	-	20µM
Cc1ccc(C2=NN(CC(=O)NCCCN(CC(C)C)CC(C)C)C(=O)CC2)cc1	.	-	-	.	-	-
COc1ccc(N2CCN(CC(=O)c3c[nH]c4ccccc34)CC2)cc1	-	-	-	-	-	-
CCN1CCN(c2oc(COc3ccc(-c4ccccc4)cc3)nc2C#N)CC1	?	?	40µM	-	-	32µM
COc1ccc(C(=O)CSc2nnc(-c3ccccn3)n2Cc2ccco2)cc1	?	?	?	?	-	?
N#C/C(=C\Nc1ccc2cn[nH]c2c1)c1nc(-c2ccccc2)cs1	-	-	70.8µM	-	-	.
CSc1nsc(SCC(=O)Nc2ccc(O)c(C(=O)O)c2)n1	-	-	40µM	-	-	-
Cc1ccc(S(=O)(=O)N2C3CCCCC3O[C@H]2CC(=O)c2cccc3ccccc23)cc1 (some centres undefined)	-	.	.	-	.	.
Cc1ccccc1-c1nc(CS(=O)CC(=O)NC2CCCCC2)c(C)o1 (centres undefined)	-	-	?	.	-	-
Cc1cc(NC(=O)c2ccc3c(c2)C(=O)N(c2cccc(C)c2C)C3=O)no1	-	-	-	-	-	-
CCOc1ccc(-n2c(N)c(C(=O)N3CCN(C)CC3)sc2=S)cc1	-	-	45µM	.	-	-
COc1ccc2c(c1)c1nnc(SC)nc1n2Cc1ccccc1	.	-	.	.	-	.
SMILES	Six1-Eya2 blk	JMJD2A Tudor inh	G9a block	CtBP-E1A inh	HP1b binding inh	BAZ2B block
COC(=O)c1ccc(SCC(=O)NC2CCCC2)c([N+](=O)[O-])c1	-	-	-	-	-	-
CN1CCN(c2nc3c(c(=O)n(C)c(=O)n3C)n2Cc2cccc3ccccc23)CC1	-	-	45µM	-	-	-
O=c1[nH][nH]cc1C=Nc1ccccc1O	-77.4	-	-[12.7 µM]	-83.4	-	39.8µM
c1ccc(OCCOCCN2CCc3ccccc3C2)cc1	-	-	-	-	-	-
CSc1nncc(/C(C)=N/O)n1	-	-	-	-	-	-
O=C(N/N=C/c1ccc([N+](=O)[O-])o1)c1cc2c(ccc3ccccc32)o1	-	?	.	-	-	56µM
CCOc1ccc(NC(=O)CCNS(=O)(=O)c2ccc3c(c2)CCCC(=O)N3)cc1	.	-	-	.	-	-
Cc1ncsc1CCOC(=O)c1cccnc1	-	?	?	-	-	50µM
CCc1nnc2c(Nc3cccc(F)c3)nc3ccc(C(=O)c4ccccc4)cc3n12	.	-	-	.	-	-
COc1ccc(Oc2ncc3nc(CCc4ccccc4)c(=O)n(C[C@H]4CCCO4)c3n2)cc1	.	.	-[0.501 µM]	.	.	.
CCCC1C2C(=O)N(c3ccccc3)C(=O)C2ON1c1ccccc1 (centres undefined)	-	-	-	-	-	-
COc1ccc(S(=O)(=O)NCCc2csc(-c3cccc(F)c3)n2)cc1OC	.	-	-	.	-	-
[O-][N+]1=c2ccc(Nc3ccccc3)cc2=NC12CCCCC2	?	40µM	.	?	?	20µM
COc1ccc(C(=O)Nc2cc3c(cc2N2CCOCC2)n(C)c(=O)n3C)cc1OC	-	-	-	-	-	?
CCNC(=S)NNC(=O)CSc1nc2ccccc2[nH]1	-	-	45µM	-	-	-
CC(=NNS(=O)(=O)c1ccc([N+](=O)[O-])cc1)c1ccc(C)cc1	-	-	.	-	?	.
O=C(/C=C/c1ccco1)NC(=S)Nc1cccc(-c2nc3ccccc3o2)c1	-	50µM	?	-	-	45µM
Cc1ccc(C(=O)N=c2sccn2C)cc1C	-	-	-	-	-	-
O=C(Nc1ccc(N2CCOCC2)cc1)C1CC(O)CN1S(=O)(=O)c1ccc(Cl)cc1 (centres undefined)	-	-	-	-	-	?
O=C(NCCc1nc2ccccc2n1CCO)C1CCCCC1	.	-	.	.	.	.
Cc1ccc(C)n1-c1sc2c(c1C#N)CCCC2	-	-	-	-	-	-
Cn1c(CN(O)S(=O)(=O)c2ccc(Cl)cc2)nnc1C(F)(F)F	-	-	10µM	-	-	-
N#CC1=C(N)SC(N)=C(C#N)C1c1c(Cl)cccc1Cl	-	?	11.2µM	-	-	?
COc1cc(CN2CCc3c([nH]c4ccccc34)C2)cc(OC)c1	-	7.9µM	32µM	-	?	35µM
COc1ccc(NC(=O)Nc2c(C)n(C)n(-c3ccccc3)c2=O)c(OC)c1	-	-	-	-	-	-
C/C(=C/c1oc2ccc(O)cc2c1[N+](=O)[O-])N(C)C	-	-	79µM	-	-	?

Bioassay records (PubChem BioAssay)
